PubChem BioAssay (NCATS)
Inconclusive results are not listed. The source made the active and inactive calls. The call rests on the fitted dose curve; in most records, active means well fitted curve in the direction sought with a large enough effect; inconclusive means small, poorly fitted or top-dose-only effect, or another doubt; inactive means no such curve, though single readings can be large; an effect the other way counts as inactive or inconclusive.

How the values were obtained:
[1] = Viability qHTS for spleen associated tyrosine kinase inhibitor (SYKi) naive MV4-11 cells (AID 1963823); further: nearly all actives have a fitted effect of over 40% in size
Method in brief: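 Luminescence from CellTiter-Glo, developed 10 min at room temperature, gave viability of MV4-11 cells never exposed to SYK inhibitor. Cells (500/well) had been incubated with compounds for 72 hr under standard culture conditions.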

[2] = Cellular viability qHTS for adrenocortical cancer (ACC) cell line NCI-H295R (AID 1963990); further: nearly all actives have a fitted effect of over 60% in size
Method in brief: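 IC50 and maximal efficacy derive from four-parameter logistic modelling of titration curves, with reads scaled between DMSO-only wells (0%) and doxorubicin hydrochloride (100% inhibition). Compounds spanned up to 46 uM over 48 h.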

[3] = Viability qHTS for spleen associated tyrosine kinase inhibitor (SYKi) drug resistant MV4-11 cells (AID 1963824); further: nearly all actives have a fitted effect of over 35% in size
Method in brief: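 SYK-inhibitor-resistant MV4-11 AML cells were seeded at 500 per well onto compound and cultured 72 hours (37 °C, 5% CO2). CellTiter-Glo was then added, and after 10 min at room temperature, luminescence gave viability.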
Potency means the concentration at half of the fitted maximal effect.

With `Cc1cccc(/C=N/Nc2cc(N3CCOCC3)nc(OCCc3ccccn3)n2)c1` the Potency [1] was 1.32 µM (active) and the Potency [2] was 28.2 µM (active).
In the case of `C#C[C@]1(OC(C)=O)CC[C@H]2[C@@H]3CCC4=C/C(=N/O)CC[C@@H]4[C@H]3CC[C@@]21CC`, the Potency [1] is reported as 26.6 µM (active) and the Potency [2] is reported as 20.6 µM (active).
With `COC1C2=C(COC2=O)C2(C)CCCC(C)(CO)C2C1OC(=O)c1ccccc1` (stereo not drawn) the Potency [3] was “inactive”.
In the case of `CCOC(=O)c1cc(=O)c2c(OCC(COc3cccc4oc(C(=O)OCC)cc(=O)c34)OC(=O)[C@@H](N)CCCCN)cccc2o1`, the Potency [1] is reported as “inactive” and the Potency [2] is reported as “inactive”.
In the case of `Cc1[nH]c(/C=C2\C(=O)Nc3ccc(S(=O)(=O)Cc4c(Cl)cccc4Cl)cc32)c(C)c1C(=O)N1CCC[C@@H]1CN1CCCC1`, the Potency [1] is reported as 0.934 µM (active) and the Potency [2] is reported as 7.08 µM (active).
With `CC(C)c1c(O)ccc2c1CC[C@H]1C(C)(C)CCC[C@]21C` the Potency [3] was 16.4 µM (active).
For `CC1CCN(C(c2ccc(F)cc2)c2ccc(C(C)C(=O)O)cc2-c2ccc(C(F)(F)F)cc2)CC1` (stereo not drawn), the Potency [3] was 6.51 µM (active).
For `C=C(C(=O)OC)[C@@H]1CC=C2C=CC(=O)[C@H](C)[C@@]2(C)C1`, the Potency [3] was 18.4 µM (active).
With `Cc1c(F)cccc1NC(=O)Nc1ccc(Cl)c(S(=O)(=O)[C@H]2CCCNC2)c1O` the Potency [1] was “inactive” and the Potency [2] was “inactive”.
For `O=C1OC2(c3ccccc31)c1cc(I)c(O)c(I)c1Oc1c2cc(I)c(O)c1I`, the Potency [1] was “inactive” and the Potency [2] was “inactive”.
With `CSc1ccc(/C=C2/C(C)=C(CC(=O)O)c3cc(F)ccc32)cc1` the Potency [1] was “inactive” and the Potency [2] was 25.9 µM (active).
In the case of `C[C@@H]1C(=O)O[C@H](C)[C@H]1CC(=O)[C@](C)(O)[C@H]1CC[C@@]2(O)C3=CC(=O)[C@@H]4C[C@@H](O)[C@@H](O)C[C@]4(C)C3CC[C@]12C` (stereo partly drawn), the Potency [3] is reported as “inactive”.
In the case of `CCC(C)C(=O)O[C@H]1[C@H](O)[C@@]2(COC(C)=O)C(CC1(C)C)C1=CCC3[C@@]4(C)CC[C@H](O[C@@H]5O[C@H](C(=O)O)[C@@H](O)[C@H](O)[C@H]5O)[C@@](C)(CO)C4CC[C@@]3(C)[C@]1(C)C[C@@H]2O` (stereo partly drawn), the Potency [3] is reported as 3.48 µM (active).
In the case of `CC1(C)O[C@H]2CC(=O)OC[C@@]23C1=C(O)C(=O)[C@]1(C)C3CC[C@@]2(C)[C@H](c3ccoc3)OC(=O)[C@H]3O[C@]321` (stereo partly drawn), the Potency [3] is reported as “inactive”.
With `COC(CCc1ccc(O)cc1)CC(=O)CCc1ccc(O)cc1` (stereo not drawn) the Potency [3] was 14.3 µM (active).
For `O=C(/C=C/c1ccc(O)cc1)O[C@@H]1C[C@@](O)(C(=O)O)C[C@@H](O)[C@@H]1O`, the Potency [3] was “inactive”.
For `Cc1nc(C)c(CN2CCN(C(c3ccc(F)cc3)c3ccc(F)cc3)CC2)nc1C`, the Potency [3] was 14.8 µM (active).
With `COc1cc(C2Oc3c(OC)cc(/C=C/C(=O)OC4CC(O)(C(=O)O)CC(O)C4O)cc3C2CO)ccc1O` (stereo not drawn) the Potency [3] was “inactive”.
For `NC(=O)C1=CC2C3C=CC2C(OC3=O)O1` (stereo not drawn), the Potency [3] was 26.6 µM (active).
With `CC1(C)CC[C@]2(C(=O)O[C@@H]3O[C@H](CO)[C@@H](O)[C@H](O)[C@H]3O)CC[C@]3(C)C(=CCC4[C@@]5(C)CC[C@H](O[C@@H]6O[C@H](C(=O)O)[C@H](O)[C@H](O)[C@H]6O)C(C)(C)C5CC[C@]43C)[C@@H]2C1` (stereo partly drawn) the Potency [3] was 4.85 µM (active).
In the case of `N[C@H]1Cc2ccccc2N(O)C1=O`, the Potency [3] is reported as “inactive”.
For `CC1(C)[C@@H]2CC=C(CO[C@@H]3O[C@H](CO[C@@H]4OC[C@H](O)[C@H](O)[C@H]4O)[C@@H](O)[C@H](O)[C@H]3O)[C@H]1C2`, the Potency [3] was “inactive”.
In the case of `CC1=C(CO)C2(C)CCCC(C)(C)C2C(O)C1O` (stereo not drawn), the Potency [3] is reported as “inactive”.
With `C=C1C(O)CC2C(C(=O)O)=COC(OC3OC(CO)C(O)C(O)C3OC(=O)/C=C\c3ccc(O)cc3)C12` (stereo not drawn) the Potency [3] was “inactive”.
For `O=C(Nc1ccc(Cl)cc1)c1ccccc1NCc1ccncc1`, the Potency [3] was 11.6 µM (active).
For `NC(N)=NC(=O)c1cnn(-c2cccc3ncccc23)c1C1CC1`, the Potency [3] was 3.26 µM (active).
